Source: PubChem BioAssay
MOR-DOR inv ag-1: inverse agonists of MOR-DOR heterodimerization, primary screen, cell-based, luminescence; Mu-type opioid receptor (Homo sapiens) + Delta-type opioid receptor (Homo sapiens), …; cell-based MOR-DOR heterodimer luminescence, inverse agonism; inhibition, % at 9.3 µM; hit rate 0.21% among 340,000; AID 504357, 2011; in the data active means inhibition above about 22%, passing the limit was not always enough
MOR-DOR ag: agonists of OPRM1-OPRD1 heterodimerization, primary screen, cell-based, luminescence; cells; Mu-type opioid receptor (Homo sapiens) + Delta-type opioid receptor (Homo sapiens), …; activation, % at 9.3 µM; hit rate 0.3% among 340,000; AID 504326, 2011; in the data active means activation above about 18%
HTR5A ag ctr: HTR5A agonists in luminescence cell assay, primary screen, counter-screen for OPRM1-OPRD1 heterodimer agonist project, full-deck HTS | 5-hydroxytryptamine receptor 5A (Homo sapiens), P47898 | cell-based | activation, % at 9.3 µM | hit rate 0.61% among 340,000; in the data active means activation mostly above about 9.5%, no sharp cut-off; inactive means mostly below about 7.6%
Target sequence (P47898 whole entry, looked up): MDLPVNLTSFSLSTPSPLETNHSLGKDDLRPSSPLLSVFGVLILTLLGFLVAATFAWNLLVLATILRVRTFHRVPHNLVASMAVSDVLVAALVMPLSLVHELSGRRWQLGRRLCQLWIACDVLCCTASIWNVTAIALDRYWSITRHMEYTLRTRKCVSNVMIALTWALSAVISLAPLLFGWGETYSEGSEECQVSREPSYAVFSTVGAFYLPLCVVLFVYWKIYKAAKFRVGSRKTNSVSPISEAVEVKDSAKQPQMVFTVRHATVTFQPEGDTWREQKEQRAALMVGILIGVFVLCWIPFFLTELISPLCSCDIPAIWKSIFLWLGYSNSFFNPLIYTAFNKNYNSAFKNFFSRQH
HTR5A inv ag: HTR5A inverse agonists in luminescence cell assay, primary screen, counter-screen for OPRM1-OPRD1 heterodimer inverse agonist project, full-deck HTS. AID 504634, 2011. HTR5A cell line, inverse agonism. 5-hydroxytryptamine receptor 5A (Homo sapiens), P47898. hit rate 0.083% among 340,000. inhibition, % at 9.3 µM; in the data active means inhibition mostly above about 23%, no sharp cut-off; inactive means mostly below about 18%
MOR-DOR inv ag-2: inverse agonists of MOR-DOR heterodimerization, counter-screen for HTR5A inverse agonist project, cell-based, luminescence; U2OS counter-screen cells, complementation luminescence; 190 tested, under 10 active; shares compounds with HTR5A inv ag; inhibition, % at 9.3 µM
HTR5A inv confrm: HTR5A inverse agonists, retest of hits, confirmation, cell-based, luminescence; shares compounds with HTR5A inv ag; HTR5A-expressing cells, inverse agonism; inhibition, % at 9.3 µM; 190 tested, under 10 active; AID 504916, 2011
A number is an active result; n = inactive; x = not tested or not shown. A selection: hits, their analogues and other compounds. The true share with any hit is near 1.1%. Unless noted, how the calls were made is not given here.

SMILES	MOR-DOR inv ag-1	MOR-DOR ag	HTR5A ag ctr	HTR5A inv ag	MOR-DOR inv ag-2	HTR5A inv confrm
CCCOc1cccc(C(=O)N/N=C/c2ccoc2)c1	n	n	n	45.2	n	n
NC(N)=NC(=O)c1nc(Cl)c(N)nc1N	n	n	n	n	x	x
CCOC(=O)C1(Cc2ccccc2)CCN(Cc2cn(CC(=O)OC)c3ccccc23)CC1	n	n	n	n	x	x
O=S(NCc1ccco1)C12CC3CC(CC(C3)C1)C2 (stereo not given)	n	n	n	40.4	n	n
COc1ccc(-n2c(-c3ccc(Cl)cc3)c[nH]c2=S)cc1	n	n	n	38	33	n
Cc1ccc(C)c(NC(=O)C(=O)NCCc2c[nH]c3ccccc23)c1	n	n	n	n	x	x
C[C@H](NC(=O)c1ccccc1)C(=O)OCC(=O)Nc1sccc1C(N)=O	n	n	n	n	x	x
Cn1c(=O)c2c(nc(C(O)c3ccccc3)n2C)n(C)c1=O (stereo not given)	n	n	n	n	x	x
Cc1ccc(C)c(-n2cc[nH]c2=S)c1	n	n	n	n	x	x
O=C(N/N=C/c1cccc(O)c1)c1csc2ccccc12	n	n	n	n	x	x
COC(=O)NNC(=O)c1ccc(Cl)cc1Cl	n	n	n	n	x	x
Cc1nc2cc(NC(=O)Nc3ccc(N4CCOCC4)cc3)ccc2n1C	n	n	n	42	n	n
CCOc1ccc(NC(=S)NC(=O)c2c(Br)cnn2C)c([N+](=O)[O-])c1	n	n	n	36	n	n
COc1cccc(CNCc2ccccc2Br)c1OC	n	n	n	36	n	n
Cc1c(C(=O)NCCS(=O)(=O)N2CCN(c3ccccc3F)CC2)cccc1[N+](=O)[O-]	n	n	n	n	x	x
Cc1ccc(S(=O)(=O)CCC(=O)N(Cc2nnc(-c3ccc(Cl)cc3)o2)C2CC2)cc1	n	n	n	n	x	x
NC(=S)N/N=C/c1ccc(Br)o1	n	n	n	n	x	x
Cc1cccc(Nc2nnc(SCC(=O)NCC3CCCO3)s2)c1C (stereo not given)	n	n	n	n	x	x
CC(C)CC(=O)Nc1cccc2c1C(=O)N(c1ccccc1)C2=O	n	n	n	n	x	x
N#CCCN(/N=C/c1cccnc1)C1=NS(=O)(=O)c2ccccc21	n	n	n	34	n	n
COc1ccc(NC(=O)c2ccc(NC(=O)c3nc4nccc(C)n4n3)cc2)cc1	n	n	n	36.0	n	n
C=CC[n+]1c(-c2ccc(Cl)cc2Cl)csc1Nc1c(C)n(C)n(-c2ccccc2)c1=O	n	n	n	36	n	n
COC(=O)c1cc(NC(=O)c2ccc(Cn3cc(Cl)cn3)o2)cc(C(=O)OC)c1	n	n	n	n	x	x
O=C1N[C@@H](Cc2ccccc2)COC(=O)[C@H](Cc2ccc(F)cc2)CC/C=C/C[C@@H]1CC(=O)N(CCO)Cc1ccccc1	n	n	n	37	n	n
CCCn1c(N)c(C(=O)COC(=O)CNC(=O)c2ccccc2OCC)c(=O)[nH]c1=O	n	n	n	n	x	x
SMILES	MOR-DOR inv ag-1	MOR-DOR ag	HTR5A ag ctr	HTR5A inv ag	MOR-DOR inv ag-2	HTR5A inv confrm
O=C(N[C@H]1C/C=C\C[C@H](CC(=O)N(CCO)Cc2ccccc2)C(=O)NC[C@H](c2ccccc2)OC1=O)OCC1c2ccccc2-c2ccccc21	n	n	n	n	x	x
CC(C)Cn1c(N)c(S(=O)(=O)c2cccs2)c2nc3ccccc3nc21	n	n	n	38	n	n
O=C(CCCCCN1C(=O)c2cccc3cccc(c23)C1=O)NCCCO	n	n	n	32	n	n
O=C(O)C[C@H]1c2cc(C(F)(F)F)ccc2S(=O)(=O)N1Cc1ccccc1	n	n	n	n	x	x
CC(C)c1ccc(NC(=O)CC2Oc3ccccc3NC2=O)cc1 (stereo not given)	n	n	n	n	x	x
Cc1ccc(S(=O)(=O)CCC(=O)OCc2cc(=O)oc3cc(C)ccc23)cc1	n	n	n	n	x	x
CN1CCN(c2ncnc3c2c(-c2ccccc2)cn3-c2ccc(F)cc2)CC1	n	n	n	39	n	n
O=[N+]([O-])c1ccc2nc(NN=Cc3ccc(O)cc3)sc2c1	n	n	n	29.8	n	n
N#CCCN=C(NS(=O)(=O)c1ccccc1)c1ccccc1	n	n	n	21.9	n	n
CCSc1nc(C)cc(Oc2ccc(=O)n(C)n2)n1	n	n	n	89	n	n
Cc1ccccc1S(=O)(=O)N1C[C@H]2CON(C)[C@H]2C[C@H]1c1cccc(Oc2ccccc2)c1	n	n	n	n	x	x
